Assay results published in the supplement of paper PMC4840960.
± gives the standard deviation of the averaged measurements.

Legend:
[1] = system: E18 rat cortical neuron-glia co-culture; assay: fiber score / MBP score (myelination specific beyond OL differentiation) (ratio); higher = more myelination-specific MBP alignment; conditions: treatment time: 8 days (DIV5-DIV13)
In short: (§1)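 Primary E18 rat cortical co-cultures (papain-dissociated, 20,000 cells/well on poly-d-lysine/laminin 96-well plates) received library compounds at 1 or 5 µM in myelination medium from DIV5 to DIV13. Cells were fixed in 4 % paraformaldehyde and immunostained for MBP and Olig2 with DAPI, and four 10X fields per well in duplicate wells were analysed. The read-out is fiber score (continuous MBP fiber length per Olig2+ nucleus) divided by MBP score (thresholded MBP area × intensity per Olig2+ nucleus).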

[2] = system: E18 rat cortical neuron-glia co-culture; assay: myelination (MBP fiber length per Olig2+ nucleus), % of 1 µM DAPT response (DMSO = 0) (% of DAPT); higher = more myelination, active = 50 or more; conditions: treatment time: 8 days (DIV5-DIV13)
In short: as §1, with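 “Myelination was continuous straight” for “The read-out is fiber score (continuous”, “nucleus, normalised to 0.1 % DMSO (0) and a 1 µM positive control (100).” for “nucleus) divided by MBP score (thresholded MBP area × intensity per Olig2+ nucleus).”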

SMILES	fiber score / MBP score ([1]; 1 µM)	fiber score / MBP score ([1]; 5 µM)	myelination ([2]; 1 µM)	myelination ([2]; 5 µM)
CN1C(=O)CC[C@H]1c1cccnc1 [Cotinine]	0.604	0.723	-30.3 (inactive)	-28.1 (inactive)
CCn1cc(C(=O)O)c(=O)c2cc(F)c(N3CCN(C)CC3)cc21 [Pefloxacin]	1	0.8	-8.57 (inactive)	-12.3 (inactive)
Cc1nccn1CC1CCc2c(c3ccccc3n2C)C1=O (stereo not drawn) [Ondansetron]	0.73 ± 0.022	0.404 ± 0.053	-25.6 (inactive)	-35.8 (inactive)
CN(C)CCCN1c2ccccc2CCc2ccc(Cl)cc21 [Clomipramine]	1.05	0.899	-10.8 (inactive)	-23 (inactive)
Cc1nc2n(c(=O)c1CCN1CCC(c3noc4cc(F)ccc34)CC1)CCCC2 [Risperidone]	0.936	0.565	-7.71 (inactive)	-15.1 (inactive)
CC(CN1c2ccccc2Sc2ccccc21)N(C)C (stereo not drawn) [Promethazine]	0.678	0.931	-18.8 (inactive)	-4.26 (inactive)
CC(C(=O)O)c1ccc(CC2CCCC2=O)cc1 (stereo not drawn) [loxoprofen]	0.944	0.875	1.34 (inactive)	-10.6 (inactive)
CCN1CCCC1CNC(=O)c1cc(S(=O)(=O)CC)ccc1OC (stereo not drawn) [Sultopride]	0.758	0.461	-20.9 (inactive)	-59.3 (inactive)
CC(C(O)c1ccc(O)cc1)N1CCC(Cc2ccccc2)CC1 (stereo not drawn) [Ifenprodil]	0.348	0.136	-70.3 (inactive)	-83.6 (inactive)
CC1Cc2ccccc2N1NC(=O)c1ccc(Cl)c(S(N)(=O)=O)c1 (stereo not drawn) [Indapamide]	0.911	1.31	-4.93 (inactive)	6.67 (inactive)
COc1cc2c(cc1OC)C(=O)C(CC1CCN(Cc3ccccc3)CC1)C2 (stereo not drawn) [Donepezil]	0.462	0.277	-20.8 (inactive)	-26.1 (inactive)
CCC(C)n1ncn(-c2ccc(N3CCN(c4ccc(OCC5COC(Cn6cncn6)(c6ccc(Cl)cc6Cl)O5)cc4)CC3)cc2)c1=O (stereo not drawn) [Itraconazole]	1.21	0.918	8.72 (inactive)	-72.2 (inactive)
CN1CCC(=C2c3ccccc3C=Cc3ccccc32)CC1 [Cyproheptadine]	0.58	0.686	-14.7 (inactive)	-1.4 (inactive)
Cc1cc(NS(=O)(=O)c2ccc(N)cc2)no1 [Sulfamethoxazole]	0.955	0.803	-3.29 (inactive)	-5.03 (inactive)
CC(C)Cc1ccc(C(C)C(=O)O)cc1 (stereo not drawn) [Ibuprofen]	0.67	0.833	-7.57 (inactive)	-2.85 (inactive)
CO[C@H]1/C=C/O[C@@]2(C)Oc3c(C)c(O)c4c(c3C2=O)C2=NC3(CCN(CC(C)C)CC3)NC2=C(NC(=O)/C(C)=C\C=C\[C@H](C)[C@H](O)[C@@H](C)[C@@H](O)[C@@H](C)[C@H](OC(C)=O)[C@@H]1C)C4=O [Rifabutin]	0.967 ± 0.41	0.734 ± 0.12	-2.92 (inactive)	-11.2 (inactive)
NS(=O)(=O)c1cc2c(cc1Cl)NCNS2(=O)=O [Hydrochlorothiazide]	0.749	0.819	-8.91 (inactive)	-12.5 (inactive)
CC(C)(C(=O)c1cccnc1)c1cccnc1 [Metyrapone]	0.588	0.894	-19.7 (inactive)	-9.03 (inactive)
COc1cc(C)nc(-n2nc(C)cc2OC)n1 [Epirizole]	0.549	0.623	-20.5 (inactive)	-13.2 (inactive)
Nc1nc(=O)[nH]cc1F [Flucytosine]	0.88	0.855	-9.17 (inactive)	-9.52 (inactive)
CN(C)CCC(c1ccc(Cl)cc1)c1ccccn1 (stereo not drawn) [Chlorpheniramine]	0.721 ± 0.13	0.471 ± 0.094	-9.68 (inactive)	-17.7 (inactive)
Cc1ncc([N+](=O)[O-])n1CC(O)CCl (stereo not drawn) [Ornidazole]	0.58	0.686	-14.7 (inactive)	-1.4 (inactive)
CN/C(=N\CCSCc1nc[nH]c1C)NC#N [Cimetidine]	0.731	0.823	-12.1 (inactive)	-6.66 (inactive)
CC(=O)Nc1ccc(CC(=O)O)cc1 [Actarit]	0.756	0.778	-13.9 (inactive)	-10.1 (inactive)

SMILES	fiber score / MBP score ([1]; 1 µM)	fiber score / MBP score ([1]; 5 µM)	myelination ([2]; 1 µM)	myelination ([2]; 5 µM)
COc1ccc(CC(C)NCC(O)c2ccc(O)c(NC=O)c2)cc1 (stereo not drawn) [Formoterol]	0.702	0.726	-12.6 (inactive)	-14.5 (inactive)
CCCc1nc(C(C)(C)O)c(C(=O)O)n1Cc1ccc(-c2ccccc2-c2nnn[nH]2)cc1 [Olmesartan]	0.778	0.698	-32.2 (inactive)	-45 (inactive)
CC(C)(C)NC(=O)[C@@H]1CN(Cc2cccnc2)CCN1C[C@@H](O)C[C@@H](Cc1ccccc1)C(=O)N[C@H]1c2ccccc2C[C@H]1O [Indinavir]	0.908	0.894	-20.5 (inactive)	-24.1 (inactive)
CC(c1cc2ccccc2s1)N(O)C(N)=O (stereo not drawn) [Zileuton]	0.599	0.628	-6.73 (inactive)	-19.1 (inactive)
CC(C)[N+](C)(CCOC(=O)C1c2ccccc2Oc2ccccc21)C(C)C [Propantheline]	0.889	0.949	-4.45 (inactive)	3.32 (inactive)
O=C1Nc2ccc(Cl)cc2[C@@](C#CC2CC2)(C(F)(F)F)O1 [Efavirenz]	0.744	0.712	-8.9 (inactive)	11.1 (inactive)
Nc1ccc(S(=O)(=O)c2ccc(N)cc2)cc1 [Dapsone]	0.932	0.925	-3.07 (inactive)	-4.22 (inactive)
CN1C(C(=O)Nc2ccccn2)=C(O)c2ccccc2S1(=O)=O [Piroxicam]	0.787	1.04	-10.9 (inactive)	-8.56 (inactive)
CCN(Cc1ccncc1)C(=O)C(CO)c1ccccc1 (stereo not drawn) [Tropicamide]	0.511	0.747	-22.3 (inactive)	-16.2 (inactive)
CCN(CC)CCOC(=O)c1ccc(N)cc1 [Procaine]	1.09	1.47	6.68 (inactive)	23.1 (inactive)
Cc1cccc(C)c1NC(=O)C1CCCCN1C (stereo not drawn) [Mepivacaine]	0.728	0.864	-12.3 (inactive)	-4.33 (inactive)
CC1=C(/C=C/C(C)=C/C=C/C(C)=C/C(=O)O)C(C)(C)CCC1 [Retinoic Acid]	0.93	0.533	-3.28 (inactive)	-10.5 (inactive)
CCOc1cc(CC(=O)N[C@@H](CC(C)C)c2ccccc2N2CCCCC2)ccc1C(=O)O [Repaglinide]	0.81	1.19	-8.93 (inactive)	2.54 (inactive)
CCN(CC)CCNC(=O)c1ccc(N)cc1 [Procainamide]	0.82	1.19	-8.23 (inactive)	4.78 (inactive)
Nc1nc(Cl)nc2c1ncn2[C@@H]1O[C@H](CO)[C@@H](O)[C@H]1O [2-Chloroadenosine]	0.752	0.764	-12.4 (inactive)	-10.5 (inactive)
CCN1CC(CCN2CCOCC2)C(c2ccccc2)(c2ccccc2)C1=O (stereo not drawn) [Doxapram]	0.83	0.769	-10.9 (inactive)	-11 (inactive)
O=C1CCC(N2C(=O)c3ccccc3C2=O)C(=O)N1 (stereo not drawn) [Thalidomide]	1.07	1.14	1.07 (inactive)	4.71 (inactive)
CC(C)[N+]1(C)[C@@H]2CC[C@H]1C[C@@H](OC(=O)C(CO)c1ccccc1)C2 (stereo partly drawn) [Ipratropium]	0.783	1.52	0.204 (inactive)	32.8 (inactive)
CN(C)CCOC(C)(c1ccccc1)c1ccccn1 (stereo not drawn) [Doxylamine]	0.674	0.969	-13.6 (inactive)	-5.08 (inactive)
NC(Cc1cc(I)c(Oc2cc(I)c(O)c(I)c2)c(I)c1)C(=O)O (stereo not drawn) [Thyroxine]	0.768	1.19	-4.45 (inactive)	32 (inactive)
O=C1CN(/N=C/c2ccc([N+](=O)[O-])o2)C(=O)N1 [Nitrofurantoin]	0.819	1.79	-1.03 (inactive)	44 (inactive)
CN(C)CCC(c1ccc(Br)cc1)c1ccccn1 (stereo not drawn) [Brompheniramine]	0.611	0.693	-14.9 (inactive)	-12.4 (inactive)
CC[N+](C)(C)c1cccc(O)c1 [Edrophonium]	0.813	0.982	-6.47 (inactive)	0.577 (inactive)
